In the library only some 5% were active in any assay of this set; here they are far more common.
PREPL inh – PREPL enzyme inhibitors, primary screen, biochemical, fluorescence polarization; recombinant PREPL, fluorescence polarization activity-based probe; inhibition, % at 5.96 µM; actives 0.68% (n = 320,000); AID 2751, 2010
AI-2 QS modul – Vibrio harveyi AI-2 quorum sensing modulators, primary screen, JMH597 strain, luminescence/OD600 ratio; activity change, % at 7.5 µM; actives 0.4% (n = 300,000); Vibrio harveyi JMH597 AI-2 luminescence/OD600 ratio, 9 h; hits give low values; strain lacks LuxN and CqsS sensors; 0 = neutral-control median; in the data active = activity change below about -75%, passing the limit was not always enough;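 note: luminescence divided by OD600 gain over 9 h not by final OD600 alone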
ALR inh – inhibitors of human ALR sulfhydryl oxidase, primary screen, biochemical, H2O2 detection, HRP-luminol luminescence, single point; FAD-linked sulfhydryl oxidase ALR (Homo sapiens), P55789; purified ALR, DTT oxidation; inhibition, % (concentration not given with the values); actives 3.8% (n = 290,000);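 active = mean replicate inhibition above about 79%, with every replicate also reaching it, limit read from the data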
Target sequence (P55789 whole entry, looked up): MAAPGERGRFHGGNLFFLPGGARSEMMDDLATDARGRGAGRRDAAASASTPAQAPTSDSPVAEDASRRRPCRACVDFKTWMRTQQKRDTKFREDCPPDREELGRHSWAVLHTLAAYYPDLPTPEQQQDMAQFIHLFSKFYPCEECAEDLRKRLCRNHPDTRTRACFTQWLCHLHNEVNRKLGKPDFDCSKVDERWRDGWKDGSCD
CHT inh – inhibitors of human choline transporter CHT | High affinity choline transporter 1 (Homo sapiens), Q9GZV3 | CHT-expressing cells, membrane potential dye, choline response; hits give low values | B-score at 10 µM | actives 0.86% (n = 310,000) | AID 488975, 2010;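 active = B-score over 3 SD under the library average, and starting fluorescence ratio not unusually high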;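 note: choline stimulus applied at its EC90 after an EC20 pre-addition; B-score computed on integrated fluorescence ratio after choline addition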
CHT allo act – CHT positive allosteric modulators, primary screen, cell-based, membrane potential dye, choline EC20. B-score at 10 µM. actives 0.49% (n = 310,000). CHT-expressing cells; hits give high values; LV-AA mutant CHT in HEK293 cells;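 active = initial fluorescence not abnormally high and integrated response B-score, plate-corrected, over 3 SD above library mean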
PREPL confirm – human PREPL enzyme inhibitors, confirmation, biochemical, fluorescence polarization. recombinant PREPL, fluorescence polarization activity probe. shares compounds with PREPL inh. actives 67% (n = 2,000). AID 2803, 2010. inhibition, % at 5.96 µM
A number is an active result; n = inactive; u = inconclusive; x = not tested or not shown. Cut-off read from the data, not from the text of the source, unless noted: active = inhibition above about 43%; inactive = the rest.

SMILES	PREPL inh	AI-2 QS modul	ALR inh	CHT inh	CHT allo act	PREPL confirm
c1cc2c(cc1CNc1ccc(N3CCOCC3)cc1)OCO2	57	x	98	x	x	n
O=C(COc1coc(CN2CCc3ccccc32)cc1=O)N1CCCCC1	45	n	u	n	n	n
COc1ccc(C)cc1NC(=O)NC1CCCc2ccccc21 (stereo unspecified)	n	n	n	n	n	x
Cn1c(SCc2ccc(Br)cc2)nc2c(c1=O)SCC2	47	n	98	n	n	n
C[C@H]1CN([C@@H](C)CO)C(=O)c2cccc(NS(=O)(=O)c3ccc(Cl)cc3)c2O[C@@H]1CN(C)CC1CCCCC1	61	x	n	x	x	50
COc1cc(/C=C2/NC(=O)NC2=O)ccc1OCC(=O)Nc1ccc(F)cc1	86.6	n	n	n	n	n
Cc1ccc(-c2[nH]c3ccccc3c2SCCN)cc1	57	n	n	n	n	n
CCOC(=O)CS(=O)(=O)c1nc(-c2ccc(F)cc2)cc(C(F)(F)F)n1	n	n	n	n	n	x
CC(=O)Nc1ccc(C(=O)Cn2nnc3ccccc3c2=O)cc1	n	n	n	n	n	x
CC1=Nc2nc(N3CCCCCC3)c(C#N)c3c4c(nc(c23)N1)N(c1ccc2ccccc2c1)C(=O)C4	63	n	n	n	n	61
CCCc1ccc(S(=O)(=O)N2CCN(Cc3ccco3)CC2)cc1	n	n	n	n	n	x
Cc1nc(-c2cccc(S(=O)(=O)N3CCCCC3)c2)cs1	n	n	n	n	n	x
CC1=NNC(=O)C1Cc1ccccc1C (stereo unspecified)	n	n	x	n	n	x
COc1cc(NC(=O)c2ccc(COc3ccccc3Br)o2)cc(OC)c1OC	44	n	n	n	n	n
O=C(CN1C(=O)C2CC=CCC2C1=O)N1CCN(c2ccc([N+](=O)[O-])cc2)CC1 (stereo unspecified)	48	n	x	n	n	n
Cc1coc2c(C)c3oc(=O)c(CCC(=O)NCc4ccccn4)c(C)c3cc12	n	n	n	n	n	x
O=C(Oc1ccc2ccc(=O)oc2c1)c1cccs1	45.3	n	n	n	n	59.8
CN(CC(=O)Nc1ccc(Cl)c(C(F)(F)F)c1)C(=O)Cc1n[nH]c(=O)c2ccccc12	57	n	n	n	n	n
CC(C)[C@H](CN1CCC[C@H]1CN1C(N)=NC[C@H]1C(C)C)N1C[C@@H](Cc2ccccc2)N(CCCC2CCCC2)C1=N	61	x	n	x	x	59
CC(C)N=c1cc2n(-c3ccc(Cl)cc3)c3ccccc3nc-2cc1Nc1ccc(Cl)cc1	45	n	n	n	n	48
NC(=O)c1c(NC(=S)Nc2ccccc2)sc2c1CCCC2	n	n	n	n	n	x
CCOc1ccccc1O[C@H](c1ccccc1)[C@H]1CNCCO1	44	n	n	n	n	n
CNc1oc(-c2ccccc2Cl)nc1P(=O)(c1ccccc1)c1ccccc1	44	n	n	n	n	55
CC(CO)Nc1nc(SCc2ccccc2)nc2sc3c(c12)CCC3 (stereo unspecified)	44	n	n	n	n	n
Cc1ccc(NC(=O)CSc2nc(=O)n(CCN3CCOCC3)c3c2CCCC3)cc1	n	n	n	n	n	x
SMILES	PREPL inh	AI-2 QS modul	ALR inh	CHT inh	CHT allo act	PREPL confirm
COc1ccc(Cl)c(N2CCN(CCCNC(=O)Nc3ccc(C)cc3)CC2)c1	47.1	n	n	n	n	n
Cc1ccc(NC(=S)NNC(=O)c2ccc(N3CCOCC3)c([N+](=O)[O-])c2)cc1Cl	n	n	n	n	n	x
Cc1c(CN2CCC(CO)(CCOc3ccccc3)CC2)[nH]c2c(Cl)cccc12	n	n	x	n	n	x
CC1CCCC(NC(=O)CCNS(=O)(=O)c2ccc(Br)cc2)C1C (stereo unspecified)	n	n	x	n	n	x
Cc1ccccc1OCCC(=O)Nc1ccc(N2CCOCC2)cc1N1CCOCC1	43	n	n	n	n	n
CC(C)NCC(O)Cn1c2c(c3ccccc31)CCc1c-2cnn1-c1ccccc1 (stereo unspecified)	66	n	89	-6.5	n	82
COc1cc(/C=C2/SC(=S)N(CC(=O)O)C2=O)ccc1OC(=O)c1cccs1	58.5	n	x	n	n	62.1
COc1ccc(N(CC(O)Cn2c(C)nc3ccccc32)S(=O)(=O)c2ccccc2)cc1 (stereo unspecified)	n	n	n	n	n	x
COc1ccc(N2CCN(C(=O)c3cc4c(s3)CCCCC4)CC2)cc1	n	x	x	x	x	x
COc1ccc(NC(=O)COC(=O)C2CC(=O)N(c3ccc(C)cc3)C2)cc1 (stereo unspecified)	n	x	n	n	n	x
COCOc1ccc(C=O)c(OCOC)c1	n	n	n	n	n	x
COc1ccc(N2CCN(C(=O)COC(=O)c3cccc(OC)c3O)CC2)cc1	n	x	n	x	x	x
CCCCCCSc1cc(-c2nc3cnccn3c2NCCCC)ccc1OC	n	x	n	x	x	x
O=c1cc(-c2ccc(O)c(O)c2)oc2cc(O[C@@H]3O[C@H](CO)[C@@H](O)[C@H](O)[C@H]3O)cc(O)c12	73.3	x	99.0	x	x	59.8
C[C@H]1CN([C@@H](C)CO)C(=O)c2cc(NC(=O)C3CCCCC3)ccc2O[C@H]1CN(C)C(=O)Nc1ccc2c(c1)OCO2	n	x	n	x	x	x
Cc1ccc(S(=O)(=O)NCC(=O)OCC(=O)N(CCC#N)c2ccccc2)cc1	47	x	n	x	x	n
Cc1cc(NC(=O)CSc2nc3c(c(=O)n2-c2ccc(Br)cc2)SCC3)no1	n	n	n	n	n	x
Cc1ccsc1/C=N/Nc1nc2ccccc2s1	46.0	n	x	n	n	55.0
Nc1ccc2c(c1)C(=O)C(=O)c1ccccc1-2	61	u	n	n	n	53
N#Cc1c(-c2ccc3c(c2)OCO3)ccn2nc(-c3cccc(C(F)(F)F)c3)nc12	n	n	n	n	n	x
C[C@H](CO)N1C[C@H](C)[C@@H](CN(C)S(=O)(=O)c2cccs2)Oc2c(NC(=O)Cc3ccccc3)cccc2C1=O	43	x	n	x	x	n
CCN(CC)c1ccc(-n2cc3c(=O)n(C)c(=O)n(C)c3c2)cc1	49	n	n	n	n	48
CC(C)C(OC(=O)CN1C(=O)c2ccccc2C1=O)C(=O)NC1CCCC1 (stereo unspecified)	n	n	n	n	n	x
